# ELG1 genotox – induces genotoxicity in HEK293T cells with luciferase-tagged ELG1 | HEK293T ELG1-luciferase reporter, luminescence, 16 h | Potency, µM (series often up to 46 µM), usual class: activators | 1.3% of 330,000 active; also: nearly all actives have a fitted effect of over 60% in size
#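 Step 1: seed 2,000 HEK293T ELG1-luciferase cells per well. Step 2: add compound or DMSO, incubate 16 hr at 37 °C. Step 3: ONE-Glo, 30 min at room temperature, read luminescence.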
# FLuc counter – counter-screen for miR-21 project: firefly luciferase inhibitors or activators | P08659 | purified FLuc, Km substrates, luminescence inhibition | Potency, µM (titrated, usually from 57.5 µM), hits mostly inhibitors | 6.9% of 360,000 active | AID 588342; also: nearly all actives have a fitted effect of over 55% in size
# Target sequence (P08659 whole entry, looked up): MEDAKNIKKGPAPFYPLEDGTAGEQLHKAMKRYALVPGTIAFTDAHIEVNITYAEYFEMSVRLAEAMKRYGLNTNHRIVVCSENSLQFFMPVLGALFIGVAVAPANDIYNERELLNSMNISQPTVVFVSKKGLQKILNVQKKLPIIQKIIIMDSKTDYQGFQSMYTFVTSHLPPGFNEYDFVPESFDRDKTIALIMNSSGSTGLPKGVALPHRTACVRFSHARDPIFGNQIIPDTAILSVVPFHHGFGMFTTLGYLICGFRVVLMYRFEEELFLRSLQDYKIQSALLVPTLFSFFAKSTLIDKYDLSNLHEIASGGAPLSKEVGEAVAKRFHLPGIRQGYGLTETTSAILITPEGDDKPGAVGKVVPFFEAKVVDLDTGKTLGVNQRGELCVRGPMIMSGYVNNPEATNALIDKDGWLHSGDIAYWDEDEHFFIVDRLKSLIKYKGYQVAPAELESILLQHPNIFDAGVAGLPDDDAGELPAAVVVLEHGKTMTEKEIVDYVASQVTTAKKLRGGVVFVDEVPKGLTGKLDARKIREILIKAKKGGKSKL
#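 Purified P. pyralis luciferase (10nM final) with 10uM D-luciferin and 10uM ATP (Km levels) in 50mM Tris acetate pH 7.5, 10mM Mg acetate, 0.01% Tween-20, 0.05% BSA; qHTS 6-point titration, ~60 µM downward; luminescence read.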
# SMN2 splice enh – enhancers of SMN2 splice variant expression; Potency, µM (titrated, usually from 46.1 µM), most hits filed as activators; 2.8% of 210,000 active; AID 1458; HEK293 SMN2-luciferase splicing reporter, luminescence, 30-36 h; also: nearly all actives have a fitted effect of over 55% in size
#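 HEK293 cells carry an SMN2 […]–luciferase reporter in which exon 7 inclusion puts luciferase in frame. Cells were plated 10-12 h before compound addition, then incubated 30-36 h at 37C. ONE-Glo luminescence was read; sodium butyrate at 4.5 mM final served as control.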
# p53 reactivation – re-activators of mutant p53 | H1299 p53-A138V BP100-luciferase reporter, luminescence, 24 h | Potency, µM (titrated, usually from 92.2 µM), most hits filed as activators | 0.063% of 320,000 active | AID 504706; also: nearly all actives have a fitted effect of over 45% in size
#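 p53-null H1299 cells stably carrying temperature-sensitive p53-A138V and a BP100-luciferase reporter were pinned with compounds (4-point, 1:5 series) and held 24 hrs at 37 deg C. Luminescence was read 10 min after detection reagent.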
# NPC1 promoter act – NPC1 promoter activation. Huh7 NPC1 promoter luciferase reporter, 24 h. Potency, µM (titrated, usually from 9.22 µM), actives largely listed as activators. 2.4% of 320,000 active. AID 485313; also: nearly all actives have a fitted effect of over 60% in size
#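 Cells: Huh7 expressing luciferase under the NPC1 promoter, 1500/well. Seeded 2 h, compound added, incubated 24 h at 37 °C. Luciferase reagent, 10 min ambient, then luminescence.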
# Rab9 prom act – activators of Rab9 promoter; Huh7 Rab9 promoter-luciferase reporter, luminescence, 24 h; Potency, µM (doses to about 9.22 µM), most hits filed as activators; 2.8% of 320,000 active; AID 485297; also: nearly all actives have a fitted effect of over 60% in size
#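 Stable Rab9-luc Huh7, 1500 cells/well, 2 h settle; cmpd in DMSO, 24 h, 37 °C/5% CO2; luciferase reagent 10 min RT; luminescence.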
# A number is an active result; n = inactive; u = inconclusive; x = no result shown; [ ] = dose if it differs, or a comment. Only some compounds are listed: those with a hit (about 7.3% of all), similar ones and a draw of the others. Calls follow the shape of the dose curve; as a rule, active = well fitted curve in the direction sought with a large enough effect; inconclusive = small, poorly fitted or top-dose-only effect, or another doubt; inactive = no such curve, though single readings can be large; an effect the other way counts as inactive or inconclusive.
SMILES,ELG1 genotox,FLuc counter,SMN2 splice enh,p53 reactivation,NPC1 promoter act,Rab9 prom act
CCOc1nc(C)ccc1-c1noc(-c2ccccn2)n1,n,u,n,u,n,n
CN(C)C(=O)C1CCN(Cc2c[nH]c3ccccc23)CC1,x,x,n[9.22 µM],x,x,x
COc1ccc(CCC(=O)c2c(O)cc(O[C@@H]3O[C@H](CO)[C@@H](O)[C@H](O)[C@H]3O[C@@H]3O[C@@H](C)[C@H](O)[C@@H](O)[C@H]3O)cc2O)cc1O,x,x,n,x,x,x
COc1ccc(/C=N/NC(=O)c2cccc(NC(C)=O)c2)c(OC)c1,n,n,n,n,n,n
O=C(COC(=O)Cc1n[nH]c(=O)c2ccccc12)Nc1cccc(C(F)(F)F)c1,n,n,n,n,n,n
CCn1c(=N)n(CC(=O)c2ccc(Cl)c(Cl)c2)c2ccccc21,n,u,x,n,4.47µM,3.98µM
COc1ccc(-c2nnc(SCC(=O)/C(C#N)=C(\C)N)o2)cc1,1µM,0.95µM,4.5µM,n,0.71µM,n
CCOC(=O)CSc1nc2cc3c(cc2c(=O)n1CCCC(=O)NCc1ccc2c(c1)OCO2)OCO3,x,n,x,x,x,x
Cc1nc(/N=C\c2ccc(N(C)C)cc2)sc1C,n,0.3µM,x,n,n,n
Cc1ccccc1NCc1nc2ccccc2n1CCOc1ccccc1,x,9.53µM,17.8µM,x,x,x
COc1cc(C)ccc1NC(=O)Cc1csc(NC(=O)Nc2ccccc2OC)n1,n,n,x,n,n,n
O=C(CCc1nnc(-c2ccc(-c3ccccc3)cc2)o1)N1CCCCC1,u,13µM,x,n,u,u
COc1ccc(C(=O)Nc2cc3c4c(c2)C(C)C(=O)N4CCC3)cc1OC (configuration not stated),u,n,x,n,n,n
CCC1(CC)C(=O)C(C)(C)C(=O)OC1c1cccs1 (configuration not stated),n,n,n,n,n,n
COc1ccc(N=c2sc3ccccc3n2C)cc1,8.2µM,6.01µM,u,u,2.51µM,2.24µM
COC(=O)c1ccc(N/C=C/C(=O)c2ccccc2)cc1,u,0.601µM,x,x,u,0.501µM
C[C@@]1(C(NC(=O)c2ccc(-c3ccccc3)cc2)c2ccc(Cl)cc2)C[C@H]1C1CCCCC1 (some centres not stated),x,x,n,x,x,x
C=CC[C@@](C(C)=O)(C(=O)OC)C(NC(=O)OC(C)(C)C)c1ccccc1 (some centres not stated),x,x,n,x,x,x
CC(NC(=O)c1ccccc1NC(=O)c1ccco1)C(=O)O (configuration not stated),u,21µM,0.32µM,u,0.56µM,0.32µM
COc1cc(/C=N/NC(=O)c2cc(-c3ccccc3OC(C)C)nc3ccccc23)ccc1O,n,n,u,n,n,n
O=C(N/N=C/c1cccc(F)c1)c1cc(-c2ccco2)nc2ccccc12,n,0.54µM,u,n,n,n
CSc1ccc(CNC(=O)C2CCCN(S(=O)(=O)N(C)c3ccc(F)cc3)C2)cc1 (configuration not stated),x,n,n,x,x,x
Cc1ccc(/C=N/NC(=O)c2cc(-c3ccccc3)nc3ccccc23)o1,n,12µM,x,n,n,n
CCN(C(=O)Cn1cc(C(=O)c2ccc(F)cc2)c(=O)c2ccc(C)nc21)c1cccc(C)c1,x,n,x,x,x,x
Cn1cccc1C(=O)N1CCC2(CCCN(c3cccc(-c4ccccc4)c3)C2)CC1,x,x,n,x,x,x
SMILES,ELG1 genotox,FLuc counter,SMN2 splice enh,p53 reactivation,NPC1 promoter act,Rab9 prom act
O=[N+]([O-])c1ccc(/C=N/Nc2nc(-c3ccccc3)c3cc(Br)ccc3n2)o1,n,n,n,n,n,n
CC(=O)c1ccc(-c2ccc(C(=O)N3CCC(C(N)=O)CC3)o2)cc1,u,u,x,n,u,n
COc1cccc(C(=O)Nc2ccc3[nH]c(=O)[nH]c3c2)c1OC,n,n,x,n,n,n
Cc1ccc(S(=O)(=O)Nc2cccc(-c3ccc(N4CCCCCC4)nn3)c2)cc1C,u,6µM,x,u,u,3.2µM
C/C(=C\C(=O)O)C(=O)Nc1nccs1,n,n,n,n,n,n
O=C(COC(=O)c1cccc(Br)c1)NCc1ccco1,n,x,x,n,x,x
O=C(Nc1ccc(-c2noc(-c3cccs3)n2)cc1)c1cccnc1,u,4.78µM,1.26µM,u,1µM,0.447µM
O=C(/C=C/c1ccc[nH]1)c1ccccc1,n,12µM,n,n,n,u
COc1ccccc1Nc1ncnc2c1cnn2-c1cccc(C)c1,n,13µM,n,n,n,n
COc1ccc(C2C(=O)N(C3CCC(C)CC3)CC(=O)N2C2CCCCC2)cc1OC (configuration not stated),x,n,x,x,x,x
O=C(NN=Cc1ccc(F)cc1)c1ccccc1NS(=O)(=O)c1cccs1,n,x,x,n,x,x
COc1ccc(C(=O)Nc2nccs2)cc1,u,19µM,x,n,2.2µM,3.2µM
O=C1C(c2ccccc2)=[N+]([O-])c2ccccc21,u,12µM,x,n,n,n
COC(=O)C1=C(C)NC(=O)/C1=C\c1cc(C)n(-c2ccccc2C)c1C,n,16.9µM,n,n,n,n
O=C(NNC(=O)c1ccccc1F)c1ccco1,n,n,x,n,n,n
Cc1cccc(-c2nsc(SCC(=O)Nc3cc(C)on3)n2)c1,n,n,n,u,n,n
O=C(Cc1ccc(Cl)cc1)Nc1ccccn1,n,n,x,n,n,n
CC(C)c1cc(N2CCOCC2)n2ncc(-c3ccccc3)c2n1,n,n,x,u,n,n
CC(=O)Oc1ccc2cc(-c3nc4ccccc4n3C)c(=O)oc2c1,u,u,u,u,u,2.8µM
O=C(c1csnn1)N1CCC[C@@]2(CCN(Cc3cc(C(F)(F)F)cc(C(F)(F)F)c3)C2)C1,x,x,n,x,x,x
CCOCCc1nnc(NC(=O)c2cc(OC)c(OC)c(OC)c2)s1,n,n,16µM,n,n,n
Cc1ccc(/C=N/NC(=O)Cc2cccn2C)cc1,n,u,x,n,n,u
CCOC(=O)Cc1csc(NC(=O)c2ccc(F)cc2)n1,n,u,x,n,n,n
O=c1sc(Nc2ccccc2)nc2ccsc12,18.4µM,12µM,n,n,n,u
COc1ccccc1NC(=O)COC(=O)c1[nH]c(=O)[nH]c(=O)c1N,n,x,x,n,x,x
SMILES,ELG1 genotox,FLuc counter,SMN2 splice enh,p53 reactivation,NPC1 promoter act,Rab9 prom act
CSc1cccc(NC(=O)C2CCCN(S(=O)(=O)c3ccc4c(c3)CCCN4C(C)=O)C2)c1 (configuration not stated),x,n,x,x,x,x
Cc1cc(C(=O)N/N=C/c2cccc(OC(=O)c3ccco3)c2)n[nH]1,n,17µM,u,n,n,n
COc1cc(NC(=O)CC(C)S(=O)(=O)c2cc3c4c(c2)CCN4C(=O)CC3)cc(OC)c1 (configuration not stated),x,n,x,x,x,x
CC(C)Cn1c(/C=C/c2ccc(F)cc2)nc2ccccc21,x,2.4µM,18µM,x,x,x
O=C1CCC(=O)N1N1C(=O)C2C3c4ccccc4C(c4ccccc43)C2C1=O (configuration not stated),n,n,n,n,n,n
O=C(CSc1nc(O)c(C/C=C/c2ccccc2)c(=O)[nH]1)Nc1cccc(F)c1,x,10.7µM,n,x,x,x
C/C(=N\NC(=O)C(=O)Nc1cccc(Cl)c1C)c1ccncc1,n,n,n,n,n,n
Cc1nc2c(-c3ccccc3)c(C)nn2c(N)c1-c1ccccc1,u,1.1µM,13µM,u,2.2µM,1.6µM
N#C/C(=C(/O)c1cccs1)c1nc2ccccc2[nH]1,n,u,x,n,u,u
O=C(Cn1ccn(-c2ccc(F)cc2)c(=O)c1=O)Nc1ccccc1C(F)(F)F,x,n,x,x,x,x
